Source: PubChem (National Center for Advancing Translational Sciences (NCATS))
In the library only some 21% were active in any assay of this set; here they are far more common.
Pf growth 96h – inhibits malaria parasite growth, 96 h; P. falciparum luciferase reporter growth, 96 h; Potency, µM (titrated, usually from 28.7 µM), most hits filed as inhibitors; 320,000 tested, 6.9% active
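P. falciparum expressing integrated firefly luciferase, in erythrocytes at 2% hematocrit, 0.05% parasitemia, incubated with compounds 96 h at 37 C, 5% CO2. Growth inhibition read as loss of luminescence; two-generation exposure targets delayed-death apicoplast inhibitors.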
Sm TGR block – inhibitors of Schistosoma mansoni thioredoxin glutathione reductase; 360,000 tested, 3% active; Q962Y6; purified TGR, DTNB reduction, TNB absorbance 405 nm; Potency, µM (doses to about 114 µM), actives largely listed as inhibitors; note: nearly all actives have a fitted effect of over 60% in size
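Kinetic colorimetric format: TGR-catalysed, NADPH-driven DTNB reduction monitored via TNB absorbance. Enzyme dispensed at 20 nM; compound exposure 15 min at room temperature before reaction start.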
Cycloheximide cs – counter-screen hit for Shiga toxin inhibitors, cycloheximide; cell reporter, cycloheximide protein synthesis inhibition counterscreen; max response, %; 300,000 tested, 12% active; AID 2314; in the data active = max response mostly above about 13%, no sharp cut-off; inactive = mostly below about 14%; note: read at 38.3 µM for the half of the compounds with a filed dose
NS1 inh – blocks influenza NS1 protein function; Potency, µM (top dose mostly 46.1 µM); 270,000 tested, 0.4% active; AID 2326; calls by dose curve; note: actives are rising curves; nearly all actives have a fitted effect of over 50% in size
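Growth recovery, yeast-based: influenza A NS1 expressed in S. cerevisiae causes slow growth, and suppressors are detected by OD600. The parent strain without NS1 is used as positive control.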
Pf growth 48h – inhibits P. falciparum growth in the first generation, 48 h | P. falciparum luciferase growth in erythrocytes, 48 h | Potency, µM (highest dose often 28.7 µM), usual class: inhibitors | 310,000 tested, 5.9% active
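In quantitative HTS format, infected erythrocytes bearing luciferase-reporter parasites were treated for a single generation at 37 C. Luminescence after adding detection reagent served as the growth measure.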
Shiga toxin inh – inhibitors of Shiga toxin in Vero cells; 290,000 tested, 9.2% active; Vero cells, Shiga toxin protein synthesis inhibition reporter; inhibition, % at 38.7 µM; in the data active = inhibition mostly above about 28%, no sharp cut-off; inactive = mostly below about 43%
A number is an active result; – = inactive; ? = inconclusive; · = not tested or not shown; + = active, no number; [ ] = dose if it differs, or a comment. Unless noted, calls come from the whole dose curve; as a rule, active = well fitted curve in the direction sought with a large enough effect; inconclusive = small, poorly fitted or top-dose-only effect, or another doubt; inactive = no such curve, though single readings can be large; an effect the other way counts as inactive or inconclusive.

SMILES | Pf growth 96h | Sm TGR block | Cycloheximide cs | NS1 inh | Pf growth 48h | Shiga toxin inh
C=CCOc1ccc(CC2C(=O)N(C)C(=O)N(C)C2=O)cc1 | – | 25.1µM | – | – | 3.7µM | –
CCOC(=O)CC(=O)CSc1ccc2nnc(-c3ccccc3)n2n1 | ? | – | – | ? | 3.7µM | –
O=C(NCCc1ccncc1)Nc1cccc(Cl)c1 | ? | – | – | – | · | –
O=C(CN1C(=O)/C(=C/c2ccc(F)cc2)SC1=S)N1CCN(CCc2ccccn2)CC1 | 14.7µM | – | – | – | – | –
COc1ccc(S(=O)(=O)NC2CC(=O)N(c3ccccc3)C2)cc1C (stereo not given) | – | – | · | · | – | ·
CC(C)c1ccc(OCC(=O)N2CCN(c3ccccn3)CC2)c(Br)c1 | ? | ? | – | – | – | –
COc1ccc(Nc2nc3ccccc3nc2C)cc1 | – | – | – | – | – | –
CCCCCCCCCCCCCCCCn1cc[n+](Cc2ccccc2)c1C | · | · | – | · | · | –
COc1ccc(-c2csc(NC(=S)NC(=O)c3cccs3)n2)cc1Br | – | – | – | – | – | –
COc1ccc(Br)cc1-c1nc2c(c(=O)[nH]c(=O)n2Cc2ccccc2)n1C | – | – | – | – | – | –
Nc1nc(SCc2ccc3c(c2)OCCO3)n[nH]1 | –[5.75 µM] | – | – | – | – | 71.2
COc1ccc([C@@H]2C[C@H](c3ccccc3)Oc3cc(OC)c(OC)c(OC)c32)cc1 | ? | – | – | – | 9.3µM | –
Cc1ccc(/C=C2/SC(=O)N(CC(=O)N3CCOCC3)C2=O)s1 | – | – | – | – | – | –
O=C(CSc1nnc(-c2ccco2)c(-c2ccco2)n1)Nc1ccccc1 | – | 1.8µM | 31 | ? | – | –
COC(=O)c1cc(NC(=O)c2cc(-c3ccc(OC)cc3)oc2C(F)(F)F)ccc1N1CCOCC1 | 9.28µM | – | – | – | 8.28µM | –
Cc1cccc(CN2CCC(N3CC(C)OC(C)C3)CC2)c1 (stereo not given) | 12µM | – | – | – | – | –
O=C(NCCc1c[nH]c2ccccc12)c1ccc(Cl)cc1 | ? | – | 48 | – | – | 127
O=C(COC(=O)c1ccc(N2CCCC2=O)cc1)c1ccccc1 | – | – | 31 | – | – | 83
O=C(O)c1cccc(OCc2ccccc2Cl)c1 | ? | – | 111 | – | – | 122
Cc1cccc(NS(=O)(=O)c2cc(C(=O)N3CCN(C)CC3)ccc2C)c1 | 9.28µM | – | – | – | · | –
Cc1nn(C(=O)CNC(=O)c2ccccc2)c(C)c1C | ? | – | 38 | · | – | –
Cc1ccc(CNC(=O)C2CCN(S(=O)(=O)Cc3ccccc3)CC2)cc1 | · | – | · | · | · | ·
NC(=O)c1ccsc1NC(=O)COC(=O)Cc1cccc2ccccc12 | – | – | – | – | · | –
N#Cc1c2c(c(NCc3cccnc3)n3c1nc1ccccc13)CCC2 | · | – | – | – | 2.94µM | –
Cc1ccccc1NC(=O)Cc1nc(COC(=O)C(NC(=O)c2ccccc2C)C(C)C)cs1 (stereo not given) | – | – | · | · | ? | ·
SMILES | Pf growth 96h | Sm TGR block | Cycloheximide cs | NS1 inh | Pf growth 48h | Shiga toxin inh
Cc1ccc(NC(=O)N2CCCC2C(=O)Nc2c(C)cc(C)cc2C)cc1 (stereo not given) | – | – | – | – | – | –
CC(C)Oc1cccc(C(=O)C2CCCN(C(=O)c3ccc4c(c3)OCO4)C2)c1 (stereo not given) | – | – | – | – | – | –
O=C(CN1C(=O)c2ccccc2C1=O)[C@@H](O)CN1C(=O)c2ccccc2C1=O | · | · | · | – | · | ·
Cc1cc(F)c(F)c(C(=O)N2C(C)CCCC2C)c1Cl (stereo not given) | – | · | – | – | – | –
COCc1cccc(C2=CC(=O)C[C@H](c3ccc(OC)cc3)C2)c1 | – | – | · | · | – | ·
COC(=O)CN1C(CN2CCOCC2)=Nc2ccc(Br)cc2C1c1ccccc1 (stereo not given) | ? | – | – | – | ? | –
COc1ccc(S(=O)(=O)N2CCC(O)(c3cccnc3)CC2)cc1OC | ? | – | – | · | – | –
O=C(NC(=S)NC(CO)c1ccccc1)c1ccc(F)cc1 (stereo not given) | – | – | – | ? | – | –
CNC(=O)COc1coc(CN2CCN(c3ccccc3F)CC2)cc1=O | ? | – | – | – | – | –
COc1ccc2cc(CNc3ccc(OC)c(OC)c3)c(=O)n(CC(=O)Nc3ccc(C)cc3)c2c1 | · | – | · | · | · | ·
CCC(=O)Nc1nnc(S(=O)(=O)N(C)Cc2ccco2)s1 | ? | 35µM | – | – | – | –
Cc1ccc2nc(SC(C)C(=O)N3CCCCC3)[nH]c2c1 (stereo not given) | – | – | 35 | · | – | –
COc1ccc(Cl)cc1NC(=O)CSc1nnc(CNC(=O)c2cccs2)o1 | ? | – | – | – | – | –
COc1ccccc1/C=C/C=N/NC(=O)c1ccco1 | ? | – | 32 | – | 12µM | 78
COc1ccc(-c2csc(NC(=S)NC(=O)c3ccc(S(=O)(=O)N(C)C)cc3)n2)cc1OC | ? | – | – | – | 13µM | –
COc1cccc(CNC(=O)CCCn2nc(C)c3c(C)n(-c4ccc(C)cc4)nc3c2=O)c1OC | ? | – | – | – | ? | –
O=C(/C=C/c1ccccc1Cl)c1ccc[nH]1 | ? | – | 36.3 | – | – | 51.5
O=C(Nc1ccc(C(F)(F)F)cc1)c1ccccc1Br | – | – | 49 | · | – | 108
Cc1cccc(C(=O)NNC(=O)C23CC4CC(CC(C4)C2)C3)c1O | – | – | 14 | – | – | –
CSc1ncc(-c2ccccc2)cn1 | – | – | 47.3 | · | – | –
Cc1ccc(NC(=O)C(C)OC(=O)c2ccc(NS(=O)(=O)c3ccc(F)c(F)c3)cc2)cc1 (stereo not given) | ? | – | – | – | – | –
CCCCN1C[C@H](Cc2ccccc2)[C@@H](CC(=O)Nc2ccccc2)C1=O | ? | – | – | – | – | –
Cc1ccc(C(=O)N2NC(c3ccccc3F)C3C(=O)N(c4cccc(C)c4)C(=O)C32)cc1 (stereo not given) | 2.1µM | – | – | – | – | –
O=C(CCCN1C(=O)/C(=C/c2ccc(F)cc2)SC1=S)NCCCn1ccnc1 | 9.3µM | – | – | – | ? | –
CCN1CCN(Cc2ccc(NC(=O)c3ccc(C)c(NC(=O)N4CCNC4=O)c3)cc2C(F)(F)F)CC1 | ? | – | – | – | ? | –
SMILES | Pf growth 96h | Sm TGR block | Cycloheximide cs | NS1 inh | Pf growth 48h | Shiga toxin inh
COc1ccccc1/C=C/C=N/NC(=O)c1ccc2nc[nH]c2c1 | 9.3µM | – | – | · | ? | –
O=C(CC1C(=O)NCCN1Cc1ccc(-c2ccccc2)cc1)NC1CCC1 (stereo not given) | – | ? | – | – | ? | –
Cc1cccc(NC(=O)CCCn2nc(C)c3c(C)n(-c4ccccc4)nc3c2=O)c1C | · | – | · | · | · | ·
N#C/C(=C(/O)c1cccs1)c1nc2ccccc2[nH]1 | ? | – | – | – | ? | –
c1ccc(COc2ccc(OCCCN3CCCC3)cc2)cc1 | – | – | 38 | – | – | +
CCOC(=O)c1c(-c2ccc(C)cc2)csc1NC(=O)C1CCCO1 (stereo not given) | 9.3µM | – | – | – | ? | –
O=C(CCc1nnc(-c2ccccc2)o1)NC1CCCCC1 | – | – | 44 | – | – | 64
Cc1cc(Cl)c2oc(C(=O)NCCC3CCCCO3)c(C)c2c1 (stereo not given) | – | – | – | – | – | 87
